Results as given in the supplement of paper PMC10849652.
Of roughly 7,900 targets only a part is listed; those with a hit were picked by preference. About 0.6% of all pairs of compound and target were hits. A number with no mark means an inactive call.

Legend:
Experiment in all cases: log2 fold change, soluble protein after heating vs DMSO (PISA); higher = thermal stabilisation; K562 cells, 10 uM, 30 min; active = over 0.2 and 3.5 SD of the protein, either way, in both replicates (recomputed)
[1] = compound: CC[C@@H]1C(=O)N(C)c2cnc(Nc3ccc(C(=O)NC4CCN(C)CC4)cc3OC)nc2N1C1CCCC1
Method in brief: (§1)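 Aliquots of K562 cells (2×10^6 cells/mL) treated with 10 μM compound for 30 min were heated for 3 min over 48°C-58°C. After pooling and extraction in PBS with 0.5% NP-40 at 4°C, soluble protein from a 21,000xg, 90 min spin was quantified by TMTpro 16plex LC-MS/MS with channel sums equalised. Thermal stability is expressed against control samples, from duplicates, as a log2 fold change.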

[2] = compound: CC[C@@H]1C(=O)N(C)c2cnc(Nc3ccc(C(=O)N[C@H]4CC[C@H](N5CCN(CC6CC6)CC5)CC4)cc3OC)nc2N1C(C)C [volasertib]
Method in brief: as §1

[3] = compound: CC[C@H](C)[C@@H](C(=O)N[C@@H]([C@@H](C)O)C(=O)N[C@@H](CC(C)C)C(=O)[C@]1(CO1)C)NC(=O)[C@H]([C@@H](C)CC)N(C)C(=O)C [epoxomicin]
Method in brief: as §1

[4] = compound: CCn1c(C(=O)N(C2CC2)C2CC2)cc2c3c(ncn3C)c(Nc3cc(C)n(C)n3)nc21
Method in brief: as §1

[5] = compound: CCn1cc(-c2ccnc3[nH]c(-c4cccc(CN(C)C)c4)cc23)c(-c2ccc(NC(=O)N(C)C)cc2)n1
Method in brief: as §1

[6] = compound: CN(CCOC1=CC=C(C=C1)C[C@H]2C(=O)NC(=O)S2)C3=CC=CC=N3 (racemic) [rosiglitazone]
Method in brief: as §1

[7] = compound: CN1CCC(CNc2ccc3ncc(-c4cccc(OC(F)(F)F)c4)n3n2)CC1
Method in brief: as §1

[8] = compound: CN1C2=C(C3=C1C(=O)N(N=C3)CC4=CC(=CC=C4)N)SC(=C2)S(=O)C
Method in brief: as §1

[9] = compound: CN(C)CC(=O)Nc1ccc2[nH]c(=O)c3ccccc3c2c1
Method in brief: as §1

[10] = compound: CC[C@H](C)N1C=C(C2=C(C=C(C=C21)C3=CN=C(C=C3)N4CCNCC4)C(=O)NCC5=C(C=C(NC5=O)C)C)C
Method in brief: as §1

Sequence of UniProt Q6PID6 (Q6PID6 whole entry, looked up): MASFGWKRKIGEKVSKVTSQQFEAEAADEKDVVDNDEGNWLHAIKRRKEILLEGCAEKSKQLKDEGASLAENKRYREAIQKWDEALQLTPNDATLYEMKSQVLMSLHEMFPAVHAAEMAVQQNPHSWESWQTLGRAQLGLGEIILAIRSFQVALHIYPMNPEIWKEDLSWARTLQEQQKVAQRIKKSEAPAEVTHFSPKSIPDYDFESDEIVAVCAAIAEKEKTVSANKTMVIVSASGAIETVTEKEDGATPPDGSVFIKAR
Sequence of UniProt Q9BZM6 (Q9BZM6 whole entry, looked up): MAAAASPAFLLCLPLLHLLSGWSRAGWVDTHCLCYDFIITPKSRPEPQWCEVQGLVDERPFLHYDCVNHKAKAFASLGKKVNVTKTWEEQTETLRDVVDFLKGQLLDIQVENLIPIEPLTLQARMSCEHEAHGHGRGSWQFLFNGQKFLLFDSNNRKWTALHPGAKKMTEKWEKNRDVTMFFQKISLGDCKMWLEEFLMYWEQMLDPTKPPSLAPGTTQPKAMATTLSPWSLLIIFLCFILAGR
Sequence of UniProt Q8N2K1 (Q8N2K1 whole entry, looked up): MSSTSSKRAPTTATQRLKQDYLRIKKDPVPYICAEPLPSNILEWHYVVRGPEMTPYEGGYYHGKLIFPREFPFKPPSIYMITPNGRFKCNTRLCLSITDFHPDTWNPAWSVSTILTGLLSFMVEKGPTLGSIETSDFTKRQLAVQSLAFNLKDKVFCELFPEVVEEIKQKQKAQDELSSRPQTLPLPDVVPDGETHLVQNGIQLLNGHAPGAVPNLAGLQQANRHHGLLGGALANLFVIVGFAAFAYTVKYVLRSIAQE
Sequence of UniProt P30291 (P30291 whole entry, looked up): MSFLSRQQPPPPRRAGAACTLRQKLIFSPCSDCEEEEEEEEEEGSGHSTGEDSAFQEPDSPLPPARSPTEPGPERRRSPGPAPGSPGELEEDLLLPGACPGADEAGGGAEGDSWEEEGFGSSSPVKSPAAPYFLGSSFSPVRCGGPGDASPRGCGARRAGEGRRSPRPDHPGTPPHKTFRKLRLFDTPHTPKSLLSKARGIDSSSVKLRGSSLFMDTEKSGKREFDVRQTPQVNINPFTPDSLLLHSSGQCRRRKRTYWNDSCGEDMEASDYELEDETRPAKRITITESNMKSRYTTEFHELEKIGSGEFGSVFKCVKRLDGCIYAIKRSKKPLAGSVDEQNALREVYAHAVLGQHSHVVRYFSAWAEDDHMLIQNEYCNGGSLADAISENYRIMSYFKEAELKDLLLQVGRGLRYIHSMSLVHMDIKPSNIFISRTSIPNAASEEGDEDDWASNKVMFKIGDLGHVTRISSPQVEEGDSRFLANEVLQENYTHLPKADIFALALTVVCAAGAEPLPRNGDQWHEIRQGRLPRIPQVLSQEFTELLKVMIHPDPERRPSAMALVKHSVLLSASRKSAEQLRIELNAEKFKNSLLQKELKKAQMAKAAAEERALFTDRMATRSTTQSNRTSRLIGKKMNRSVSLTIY
Sequence of UniProt P49815 (P49815 whole entry, looked up): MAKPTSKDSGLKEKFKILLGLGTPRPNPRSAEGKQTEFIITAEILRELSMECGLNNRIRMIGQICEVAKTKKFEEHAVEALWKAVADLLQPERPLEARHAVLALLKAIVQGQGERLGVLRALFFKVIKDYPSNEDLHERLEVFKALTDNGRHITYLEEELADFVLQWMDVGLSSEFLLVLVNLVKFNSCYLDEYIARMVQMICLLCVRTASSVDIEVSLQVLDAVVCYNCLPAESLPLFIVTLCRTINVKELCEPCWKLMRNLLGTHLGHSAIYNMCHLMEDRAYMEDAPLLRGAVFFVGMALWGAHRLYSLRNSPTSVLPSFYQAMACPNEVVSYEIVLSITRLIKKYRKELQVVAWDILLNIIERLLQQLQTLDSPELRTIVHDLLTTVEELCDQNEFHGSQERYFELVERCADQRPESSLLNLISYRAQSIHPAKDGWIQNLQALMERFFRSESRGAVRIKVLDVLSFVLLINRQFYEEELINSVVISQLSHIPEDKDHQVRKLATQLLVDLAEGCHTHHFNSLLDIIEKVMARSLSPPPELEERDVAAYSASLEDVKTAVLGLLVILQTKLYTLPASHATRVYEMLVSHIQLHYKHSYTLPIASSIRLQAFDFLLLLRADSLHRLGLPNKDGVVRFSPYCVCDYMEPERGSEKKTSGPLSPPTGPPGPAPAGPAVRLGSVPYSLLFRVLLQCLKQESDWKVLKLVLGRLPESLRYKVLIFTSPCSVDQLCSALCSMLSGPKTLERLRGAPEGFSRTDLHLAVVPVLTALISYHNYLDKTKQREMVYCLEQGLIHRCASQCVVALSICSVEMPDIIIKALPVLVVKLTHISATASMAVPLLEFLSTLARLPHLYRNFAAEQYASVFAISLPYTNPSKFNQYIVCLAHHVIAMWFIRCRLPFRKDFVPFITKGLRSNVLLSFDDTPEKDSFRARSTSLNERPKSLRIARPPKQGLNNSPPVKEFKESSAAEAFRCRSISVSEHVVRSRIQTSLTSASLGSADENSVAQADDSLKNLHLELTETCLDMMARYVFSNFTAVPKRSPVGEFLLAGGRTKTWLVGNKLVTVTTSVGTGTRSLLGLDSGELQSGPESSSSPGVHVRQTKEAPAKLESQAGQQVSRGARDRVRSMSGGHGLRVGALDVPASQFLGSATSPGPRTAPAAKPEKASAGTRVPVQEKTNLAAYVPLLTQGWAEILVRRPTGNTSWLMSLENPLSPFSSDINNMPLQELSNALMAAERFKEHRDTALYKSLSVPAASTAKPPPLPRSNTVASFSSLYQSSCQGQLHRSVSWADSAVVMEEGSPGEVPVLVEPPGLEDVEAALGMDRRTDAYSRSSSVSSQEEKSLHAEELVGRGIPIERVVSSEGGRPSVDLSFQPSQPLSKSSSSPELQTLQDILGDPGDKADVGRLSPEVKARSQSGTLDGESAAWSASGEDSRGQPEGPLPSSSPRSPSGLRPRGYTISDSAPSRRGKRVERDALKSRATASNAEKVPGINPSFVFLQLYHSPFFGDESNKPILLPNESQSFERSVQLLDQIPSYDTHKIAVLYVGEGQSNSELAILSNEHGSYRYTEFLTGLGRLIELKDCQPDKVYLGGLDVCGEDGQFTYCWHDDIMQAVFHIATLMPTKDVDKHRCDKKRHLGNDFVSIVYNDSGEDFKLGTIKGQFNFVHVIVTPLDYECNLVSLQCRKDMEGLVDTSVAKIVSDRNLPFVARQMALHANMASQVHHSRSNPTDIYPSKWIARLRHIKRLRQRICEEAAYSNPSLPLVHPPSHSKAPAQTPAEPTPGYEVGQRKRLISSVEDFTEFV
Sequence of UniProt O60784 (O60784 whole entry, looked up): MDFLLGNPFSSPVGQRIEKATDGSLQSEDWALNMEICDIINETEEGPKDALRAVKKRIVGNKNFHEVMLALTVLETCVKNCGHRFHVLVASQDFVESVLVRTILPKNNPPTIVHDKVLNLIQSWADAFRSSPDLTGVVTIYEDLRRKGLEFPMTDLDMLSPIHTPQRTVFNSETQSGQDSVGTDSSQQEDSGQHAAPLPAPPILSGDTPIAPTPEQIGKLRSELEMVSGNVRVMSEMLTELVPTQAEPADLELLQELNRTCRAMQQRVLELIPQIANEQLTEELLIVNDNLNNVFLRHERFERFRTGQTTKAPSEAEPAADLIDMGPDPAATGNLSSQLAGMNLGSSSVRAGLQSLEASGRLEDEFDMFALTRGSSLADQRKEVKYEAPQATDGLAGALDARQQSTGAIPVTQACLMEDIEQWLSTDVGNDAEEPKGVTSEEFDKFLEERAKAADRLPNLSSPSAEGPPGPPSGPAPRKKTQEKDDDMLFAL
Sequence of UniProt Q9Y5Z9 (Q9Y5Z9 whole entry, looked up): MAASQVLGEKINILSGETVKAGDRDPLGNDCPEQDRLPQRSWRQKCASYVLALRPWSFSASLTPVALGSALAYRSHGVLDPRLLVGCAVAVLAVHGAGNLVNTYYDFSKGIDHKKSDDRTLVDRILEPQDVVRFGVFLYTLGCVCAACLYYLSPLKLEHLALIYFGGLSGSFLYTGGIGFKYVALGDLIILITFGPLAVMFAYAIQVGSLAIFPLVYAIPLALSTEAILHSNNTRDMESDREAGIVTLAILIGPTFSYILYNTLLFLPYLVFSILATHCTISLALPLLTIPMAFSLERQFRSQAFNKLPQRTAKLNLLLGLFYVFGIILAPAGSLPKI
Sequence of UniProt O00124 (O00124 whole entry, looked up): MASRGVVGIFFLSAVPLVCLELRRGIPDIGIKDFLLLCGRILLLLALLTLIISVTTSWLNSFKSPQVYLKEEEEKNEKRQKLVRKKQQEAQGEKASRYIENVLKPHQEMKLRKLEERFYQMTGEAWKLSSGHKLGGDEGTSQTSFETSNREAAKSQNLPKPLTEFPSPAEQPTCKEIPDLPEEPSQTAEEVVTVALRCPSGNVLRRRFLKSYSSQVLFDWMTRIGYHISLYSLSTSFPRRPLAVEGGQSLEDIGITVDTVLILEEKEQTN
Sequence of UniProt Q629K1 (Q629K1 whole entry, looked up): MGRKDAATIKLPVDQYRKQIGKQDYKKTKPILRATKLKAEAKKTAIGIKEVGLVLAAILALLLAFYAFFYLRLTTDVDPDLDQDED
Sequence of UniProt Q9C035 (Q9C035 whole entry, looked up): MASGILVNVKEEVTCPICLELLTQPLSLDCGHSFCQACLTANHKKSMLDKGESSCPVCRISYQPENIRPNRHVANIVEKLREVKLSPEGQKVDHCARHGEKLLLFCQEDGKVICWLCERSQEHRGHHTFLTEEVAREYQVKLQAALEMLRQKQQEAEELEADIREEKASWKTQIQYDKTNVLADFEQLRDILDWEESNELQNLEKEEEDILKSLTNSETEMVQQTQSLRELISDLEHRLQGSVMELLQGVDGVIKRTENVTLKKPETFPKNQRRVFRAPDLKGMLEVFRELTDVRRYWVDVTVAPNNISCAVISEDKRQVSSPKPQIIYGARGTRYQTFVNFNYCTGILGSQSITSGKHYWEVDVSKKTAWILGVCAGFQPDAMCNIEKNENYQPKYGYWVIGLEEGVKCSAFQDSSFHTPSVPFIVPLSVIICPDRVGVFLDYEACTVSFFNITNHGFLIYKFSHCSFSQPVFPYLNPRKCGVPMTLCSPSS

| Target | log2 fold change [1] | log2 fold change [2] | log2 fold change [3] | log2 fold change [4] | log2 fold change [5] | log2 fold change [6] | log2 fold change [7] | log2 fold change [8] | log2 fold change [9] | log2 fold change [10] |
| --- | --- | --- | --- | --- | --- | --- | --- | --- | --- | --- |
| TSC2 (UniProt P49815) | -0.062 | -0.23 | -0.01 | -0.295 | 0.016 | -0.052 | -0.041 |  |  |  |
| XRCC1 (UniProt P18887) |  |  | -0.1 | -0.09 | 0.006 |  | -0.239 | -0.192 |  |  |
| UBA52 (UniProt P62987) | 0.227 | 0.572 | -0.29 | 0.071 | 0.351 | -0.151 | 0.369 |  | -0.256 |  |
| TUBA4A (UniProt C9JJQ8) | -0.115 | 0.099 |  |  |  | -0.078 |  | 0.114 | 0.09 |  |
| UBIAD1 (UniProt Q9Y5Z9) | -0.008 | -0.065 |  | -0.009 | 0.027 | 0.044 | -0.041 | -0.094 | -0.011 | -0.014 |
| UTP20 (UniProt O75691) |  | 0.093 | -0.355 | 0.105 |  |  |  |  |  |  |
| UBE2J2 isoform 3 (UniProt Q8N2K1) | -0.07 | -0.157 | 0.254 | 0.047 | -0.418 | 0.068 | 0.122 | -0.055 | 0.04 |  |
| TRIQK (UniProt Q629K1) |  |  | -0.02 |  |  | 0.039 |  | -0.04 |  |  |
| TRIM23 (UniProt P36406) | 0.013 |  |  | -0.059 | -0.089 | -0.231 | -0.228 | -0.116 | 0.025 | 0.049 |
| U2AF1L5 (UniProt P0DN76) | -0.289 |  |  | -0.303 |  | 0.04 |  | 0.112 | 0.138 | 0.045 |
| TTC33 (UniProt Q6PID6) | 0.038 | -0.027 | 0.049 | 0.012 | -0.449 (active) | 0.035 | 0.138 | -0.048 | -0.075 |  |
| TMEM219 (UniProt Q86XT9) |  | -0.111 | 0.035 | 0.002 | 0.037 | 0.078 | -0.029 | -0.085 | 0.094 | 0.033 |
| USP48 (UniProt Q86UV5) | -0.159 |  |  | -0.045 |  | 0.101 |  |  |  | 0.059 |
| TTC26 |  |  |  |  |  | 0.068 |  |  | -0.088 |  |
| WARS1 (UniProt G3V3P2) |  |  |  |  |  | 1.27 |  |  |  |  |
| TVP23C (UniProt Q96ET8) | 0.097 | 0.068 |  | 0.039 | -0.019 |  | -0.033 | 0 | -0.025 |  |
| UBAP2L (UniProt F8W726) | 0.077 | -0.002 |  | 0.008 | 0.025 | 0.123 | -0.027 |  |  | -0.094 |
| WDR75 (UniProt Q8IWA0) |  | -0.153 | -0.156 |  |  | -0.061 |  | 0.166 | -0.073 | -0.041 |

| Target | log2 fold change [1] | log2 fold change [2] | log2 fold change [3] | log2 fold change [4] | log2 fold change [5] | log2 fold change [6] | log2 fold change [7] | log2 fold change [8] | log2 fold change [9] | log2 fold change [10] |
| --- | --- | --- | --- | --- | --- | --- | --- | --- | --- | --- |
| TSPAN13 (UniProt O95857) |  | 0.098 | -0.148 | 0.097 | -0.098 | 0 | -0.003 | -0.036 | 0.512 (active) | -0.083 |
| UBE3B (UniProt Q7Z3V4) |  | -0.554 (active) | -0.023 |  |  | 0.179 |  | -0.007 |  | 0.088 |
| WARS1 (UniProt G3V277) |  |  |  | -0.084 | 0.098 | 0.078 | -0.12 |  | -0.163 | -0.041 |
| TOM1 (UniProt O60784) |  |  | 0.094 | 0.035 | -0.072 | 0.019 | -0.664 (active) |  |  |  |
| UTP3 (UniProt Q9NQZ2) | 0.067 | -0.012 | -0.376 | -0.007 | 0.236 | -0.41 | 0.092 | 0.165 | -0.052 |  |
| TXNRD1 isoform 7 (UniProt Q16881) | 0.054 | -0.106 | 0.155 | -0.001 | -0.501 | 0.024 | -0.028 | 0.101 | -0.074 |  |
| TOM1L2 (UniProt Q6ZVM7) |  |  | -0.035 | 0.09 |  |  |  | -0.071 | 0.127 | -0.025 |
| WARS1 (UniProt G3V339) |  |  | -0.238 |  |  |  |  |  |  |  |
| XAB2 (UniProt Q9HCS7) |  |  | 0.019 |  |  |  |  | 0.026 |  |  |
| TRIM5 (UniProt Q9C035) |  |  | 0 | 0.017 |  |  |  | 0.25 | -0.005 |  |
| TRPT1 isoform 4 (UniProt Q86TN4) | 0.084 |  |  | 0.071 |  |  |  |  |  |  |
| WARS1 (UniProt G3V5U1) | -0.03 |  | -0.237 |  |  | 0.554 |  |  |  |  |
| WEE1 (UniProt P30291) |  | 0.07 | 0.203 | 0.003 | -0.209 | 0.072 | 0.195 | 0.046 | -0.103 | -0.028 |
| ULBP1 (UniProt Q9BZM6) |  | -0.178 | 0.152 | -0.013 |  |  |  | 0.007 | -0.019 |  |
| WDR4 isoform 3 (UniProt P57081) |  |  | 0.017 |  | -0.044 | 0.142 | -0.036 |  |  |  |
| UBXN8 (UniProt O00124) | 0.081 | -0.179 | 0.073 |  | -0.039 | 0.259 | -0.297 | 0.147 | -0.051 |  |
| WARS1 (UniProt G3V227) |  |  | -0.28 |  |  | 0.309 |  | 0.207 | -0.045 |  |
| VPS37A (UniProt Q8NEZ2) |  | -0.707 (active) | 0.045 | -0.001 | -0.068 | 0.021 | 0.054 | 0.025 | 0.165 | 0.085 |
